High-throughput results deposited in PubChem by National Center for Advancing Translational Sciences (NCATS).
FMDV antiviral – High Throughput Screening for Foot and Mouth Disease Virus Antivirals; FMDV antiviral cell-based qHTS; AID 1159524, 2015; Potency, µM (highest dose often 57.9 µM), without a hit: at the highest dose activity change, negative = inhibition, hits mostly inhibitors; 410,000 tested, 1.2% active; calls by dose curve; tested in HEK293T cells; note: read-out not given here; potency is the fitted concentration of half-maximal effect; % is set by controls: 0 for no effect and ±100 for the full control effect; nearly all actives have a fitted effect of over 45% in size
HCV inh – qHTS Assay for Inhibitors of Hepatitis C Virus (HCV). Huh7.5.1 HCVcc-Cre infection, luciferase reporter, 44 h. Potency, µM (doses to about 41.8 µM), for inactives: at the top dose activity change, negative = inhibition, actives largely listed as inhibitors. 340,000 tested, 3.4% active. AID 651820, 2012; active = well fitted inhibition curve with a large enough effect; inconclusive = small, poorly fitted or top-dose-only effect, or another doubt; inactive = no such curve, though single readings can be large or run the other way; note: potency is the fitted concentration of half-maximal effect; % is set by controls: 0 for no effect and ±100 for the full control effect
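Luciferase read-out (15 sec integration) after a 15 min room-temperature substrate step quantifies HCVcc-Cre infection. Cells, 1,000 per well, had compound added 4 h post-plating, then virus at ~0.5 moi, and were cultured 44 h.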
SARS PLP yeast – qHTS of Yeast-based Assay for SARS-CoV PLP | S. cerevisiae expressing SARS-CoV PLpro, growth rescue | Potency, µM (doses to about 32.9 µM), for the others: at the highest dose activity, positive = growth rescue, most hits filed as activators | 330,000 tested, 0.19% active | AID 485353, 2010; calls by dose curve; note: potency is the fitted concentration of half-maximal effect; 0% is about no effect; nearly all actives have a fitted effect of over 55% in size
MARV entry inh – qHTS for inhibitors of binding or entry into cells for Marburg Virus | Marburg virus pseudotyped entry inhibition, cell reporter | AID 540276, 2011 | 300,000 tested, 1.8% active | Potency, µM (titrated, usually from 37.8 µM), for the others: at the highest dose activity change, negative = inhibition, hits mostly inhibitors; calls by dose curve; tested in HEK293 cells; note: potency is the fitted concentration of half-maximal effect; % is set by controls: 0 for no effect and ±100 for the full control effect
LASV entry inh – qHTS for Inhibitors of binding or entry into cells for Lassa Virus; 300,000 tested, 1.2% active; Potency, µM (series often up to 37.9 µM), for inactives: at the highest dose activity change, negative = inhibition, most hits filed as inhibitors; AID 540256, 2011; Lassa virus pseudotype entry inhibition, cell reporter; calls by dose curve; tested in HEK293 cells; note: potency is the fitted concentration of half-maximal effect; % is set by controls: 0 for no effect and ±100 for the full control effect; nearly all actives have a fitted effect of over 50% in size
HCMV antiviral – qHTS Assay for inhibitors of the human cytomegalovirus (HCMV); HFF cells, HCMV-luciferase reporter, 72 h; active compounds read low; activity change, negative = inhibition, % at 57.5 µM; 410,000 tested, 4.5% active; in the data active = activity change below about -60%; inconclusive = no clear call, values can overlap the other calls; inactive = above about -39%; note: % is set by controls: 0 for no effect and ±100 for the full control effect
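After 16 h attachment at 37C, HFF cells received test compound and HCMV-luciferase (1 PFU/cell); reporter luminescence read 72 h later, data normalized against buffer-only and known inhibitor Salinomycin.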
Active calls of the source: *; ? = inconclusive; · = no result shown; + = active, no number; [ ] = another dose, or the depositor's remark. Shown are actives, neighbours in structure and some others; about 8% of the full set was active somewhere.

SMILES | FMDV antiviral | HCV inh | SARS PLP yeast | MARV entry inh | LASV entry inh | HCMV antiviral
COc1ccc(-c2cc3ccc(OC)cc3cn2)cc1 | -50% | -6% | 2% | · | · | 25
COc1ccc(-c2ccc3ccccc3n2)cc1 | -15% | ? | -2% | ? | ? | 42
Cc1ccc(C(=O)NCc2ccc(N(C)C)cc2)cc1NC(=O)c1nsc2ccccc12 | 1% | · | · | · | 5µM* | 33
CCOC(=O)c1c(NC(=O)CNCCO)sc(C)c1C | 0% | ? | 0% | 23% | 3% | 7
COc1cc(OC)c(NC2=CC(=O)C(=O)c3ccccc32)cc1Cl | ? | 5µM* | -1% | · | · | -82*
CN(C)S(=O)(=O)c1cccc(NC(=O)CSc2nc3ccccc3n2-c2ccccc2)c1 | -9% | ? | -13% | ? | ? | -88*
O=C(O)c1cnnc2ccccc12 | 6% | -9% | · | -4%[46.1 µM] | 10%[46.1 µM] | 1
CCCCCC(=O)N1C[C@H](O)[C@@H](n2cc(-c3ccc(F)cc3)nn2)C[C@H]1c1ccccc1 | · | · | · | · | 3%[46.1 µM] | ·
CS(=O)(=O)N(CC(=O)NC1CC2CCC1C2)c1cccc(C(F)(F)F)c1 (stereo not drawn) | -7% | 9% | 6% | -16% | -19% | -103*
O=c1c(OC2OC(CO)C(O)C(O)C2O)c(-c2ccc(O)c(O)c2)oc2cc(O)cc(O)c12 (stereo not drawn) | -21% | -11%[8.37 µM] | · | 15µM* | 0% | 8
CCOc1cnn(-c2cc(Oc3ccc(C)cc3)ncn2)c(=O)c1Cl | 0% | -6% | 5% | 5% | -15% | 1
O=C(Nc1ccccc1N1CCN(C(=O)c2ccccc2)CC1)c1ccc(Cl)cc1 | -23% | ? | -2% | ? | ? | 3
CC(C)CN1C(=O)c2ccc(C(=O)Nc3ccncc3)cc2C1=O | 13µM* | 6% | -1% | 3% | 10% | -31
COc1ccc(CNCCC(c2ccccc2)c2ccc(OC(C)C)cc2)cc1OC (stereo not drawn) | -25% | 11µM* | 0% | ? | 6.3µM* | -37
O=C(Cn1c(=O)n(-c2ccccc2)c(=O)c2c3c(sc21)CCCC3)Nc1cccc(F)c1 | -19% | · | · | 11%[46.1 µM] | 4%[46.1 µM] | -2
Cc1ccc(CN2CCC(CO)(CC3CCCCO3)CC2)o1 (stereo not drawn) | 7% | -1% | 1% | 12%[46.1 µM] | 5% | 16
CCc1nc(SCc2cccnc2)c2c(=O)n(C)c(=O)n(C)c2n1 | ? | -10% | 6% | · | · | ?
CC1=C(C)Cc2c(nnn2-c2nc(C)nc3sc4c(c23)CCCC4)C1 | · | · | · | -5% | · | ·
CCCSCCCNC(=O)c1ccc2c(c1)sc1nc(-c3ccc(OCC)cc3)cn12 | -7% | · | · | · | -12%[46.1 µM] | ·
OCCN1CCN(Cc2ccc3c(c2)CN(Cc2ccc4ccccc4c2)CCO3)CC1 | 8% | · | · | · | · | ·
CCOCCOC(=O)c1ccc(NC(=O)/C=C/c2ccc(OC)c(OC)c2)cc1 | 20µM* | · | · | · | -2%[46.1 µM] | -2
COC(=O)c1[nH]c2ccc(F)cc2c1NC(=O)CCN1CCN(Cc2ccc3c(c2)OCO3)CC1 | ? | ? | -2% | -1% | -15% | -15
CN(C)C(=O)N1CCN(c2nc(-c3ccccc3)cs2)CC1 | 18% | -12% | -5% | · | · | 53
Cc1nc2ccccn2c1C(=O)N/N=C/c1ccc([N+](=O)[O-])o1 | -27% | ? | -1% | · | · | -74*
COc1ccc(N(C(C)C(=O)N2CCCC2)S(C)(=O)=O)cc1 (stereo not drawn) | -11% | 7% | -1% | · | · | -1
COc1cccc(CNc2nc3cc(-c4cnn(Cc5ccccc5)c4)sc3c(=O)n2C)c1 | 14µM* | · | · | · | · | -82*
CCOC(=O)Nc1nc(-c2ccccc2)c(C(=O)c2ccc(Cl)cc2)s1 | -18% | ? | -16% | ? | ? | -67*
COc1ccccc1CN1CC(C(=O)N2CCCCCCC2)CCC1=O (stereo not drawn) | 15% | 14% | -2% | -10% | 7% | 6
